# Measured values: PubChem BioAssay
# Where “and” joins values, the source holds several entries; their conditions need not be identical. Identical values can stand only once. Calls of active or inactive are those of the source.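 The calls were made as follows, unless noted: active = compounds whose cell count with miR-34 switched on is under 0.7 times the count with it off; inactive = the rest.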
# Legend:
# [1] = liver-stage malaria parasite growth inhibition, primary screen, cell-based, HepG2, luciferase luminescence, HepG2 viability (AID 624349; in the data active = parasite load remaining mostly below about 12%, no sharp cut-off; inactive = mostly above about 10%;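 also: 100% = mean of DMSO negative control wells on the same plate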); conditions: P. berghei liver stage in HepG2, luciferase luminescence, concentration not given here; parasite load remaining: stronger effect = lower value; viability: measured here: HepG2 viability without parasites
# [2] = stimulators of nuclear beta-catenin in C2C12, primary screen, imaging, WNT3A-conditioned medium, mouse C2C12, NPC library (AID 1117326; in the data active = nuclear beta-catenin stimulation mostly above about 4.2%, no sharp cut-off; inactive = mostly below about 10%); conditions: stronger effect = higher value
# [3] = stimulators of insulin release from INS-1E, primary screen, cell-based, 5 mM glucose, NPC library (AID 1117329;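 active = compound raises insulin release from rat beta cells at 5 mM glucose, no numeric limit stated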); conditions: rat INS-1E insulin secretion, at 10 µM, stronger effect = higher value
# [4] = growth inhibition of GSK3B-pretreated HCT116 cells – cell-based, CellTiter-Glo, 0.2 to 20 µM (AID 1117336;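 active = compounds lowering colon cancer cell viability after pretreatment blocking the GSK3B kinase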); conditions: HCT116 viability after GSK3B inhibitor, at 20 µM, stronger effect = higher value
# [5] = inhibition of endothelial tube formation, primary screen, imaging, VEGF stimulated, CD31 staining, tube area, NPC library (AID 1117340;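 active = compound that reduces growth-factor-driven endothelial tube area in a mixed cell culture, no cutoff stated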); conditions: VEGF-stimulated ADSC/ECFC co-culture, at 10 µM, stronger effect = higher value
# [6] = glucagon-like peptide 1 release enhancers, primary assay, NCI-H716 cell line, NPC library (AID 1117341;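 active = compound raises GLP1 secretion from the human gut endocrine cells, with no numeric limit stated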); conditions: NCI-H716 cells, at 10 µM, stronger effect = higher value
# [7] = HCT116 colon cancer cell growth inhibition, primary screen, CellTiter-Glo luminescence, NPC library (AID 1117342;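 active = compounds that lower survival of HCT116 colon cancer cells in the luminescence readout, no numeric limit stated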); conditions: at 20 µM (top of the series)
# [8] = CellTiter-Glo luminescent readout of SW480 viability loss, NPC library primary (AID 1117343;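 active = compounds that lower viability of the colon cancer cells in the luminescence readout, with no numeric limit stated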); conditions: CellTiter-Glo luminescence; at 20 µM (top of the series) unless noted
# [9] = decreased DLD-1 cellular survival, CellTiter-Glo luminescent readout, NPC compound collection, primary HTS (AID 1117346;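 active = compounds that lower survival of DLD-1 colon cancer cells in the luminescence readout, no cutoff given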); conditions: DLD-1 viability, CellTiter-Glo luminescence; at 20 µM (top of the series)
# [10] = differential killing of epithelial or mesenchymal cells, primary screen, imaging, PC-3E GFP, TEM4-18 mCherry, co-culture (AID 1345086;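 active = compounds killing one labelled cell type while sparing the other, by normalised counts and ratio limits, not self-fluorescent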;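 as to all read-outs here: cells exposed to compound for 72 h before imaging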;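 as to red/green cell ratio (normalised): normalised mesenchymal count divided by normalised epithelial count so high means epithelial killing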); conditions: imaging cell counts, at 1 µM; for red/green cell ratio (normalised): actives lie on both sides, counts scaled to control wells, 1 = unselective
# [11] = sensitizers of A549 cells to miR-34 induction, primary screen, imaging, A549 dox-inducible miR-34, nuclei and caspase counts (AID 1347080); conditions: A549 miR-34 inducible, Hoechst nuclei count, 48 h
# [12] = survival rescue of mitochondrial mutant cells in low glucose, primary screen, MELAS cybrids, Rieske KO mouse fibroblasts, CellTiter-Glo (AID 1508586;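 active = mean z-score across replicates of 1.96 or higher in either the MELAS or the Rieske mutant cell line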;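 also: z relative to plate mean and SD of compound and empty wells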)
# [13] = target: NAD(+) hydrolase SARM1 (Homo sapiens) (UniProt Q6SZW1); experiment: SARM1 TIR NADase inhibitors, cell lysate, NAD-Glo luminescence (AID 1508614;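 active = compound whose remaining NAD level is above about 45 nM, limit read from the data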;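 also: higher remaining NAD means stronger inhibition of SARM1 NADase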); conditions: SAM-TIR HEK293T lysate NADase, at 1 µM, stronger effect = higher value
# NAD(+) hydrolase SARM1 (Homo sapiens), sequence (Q6SZW1 whole entry, looked up): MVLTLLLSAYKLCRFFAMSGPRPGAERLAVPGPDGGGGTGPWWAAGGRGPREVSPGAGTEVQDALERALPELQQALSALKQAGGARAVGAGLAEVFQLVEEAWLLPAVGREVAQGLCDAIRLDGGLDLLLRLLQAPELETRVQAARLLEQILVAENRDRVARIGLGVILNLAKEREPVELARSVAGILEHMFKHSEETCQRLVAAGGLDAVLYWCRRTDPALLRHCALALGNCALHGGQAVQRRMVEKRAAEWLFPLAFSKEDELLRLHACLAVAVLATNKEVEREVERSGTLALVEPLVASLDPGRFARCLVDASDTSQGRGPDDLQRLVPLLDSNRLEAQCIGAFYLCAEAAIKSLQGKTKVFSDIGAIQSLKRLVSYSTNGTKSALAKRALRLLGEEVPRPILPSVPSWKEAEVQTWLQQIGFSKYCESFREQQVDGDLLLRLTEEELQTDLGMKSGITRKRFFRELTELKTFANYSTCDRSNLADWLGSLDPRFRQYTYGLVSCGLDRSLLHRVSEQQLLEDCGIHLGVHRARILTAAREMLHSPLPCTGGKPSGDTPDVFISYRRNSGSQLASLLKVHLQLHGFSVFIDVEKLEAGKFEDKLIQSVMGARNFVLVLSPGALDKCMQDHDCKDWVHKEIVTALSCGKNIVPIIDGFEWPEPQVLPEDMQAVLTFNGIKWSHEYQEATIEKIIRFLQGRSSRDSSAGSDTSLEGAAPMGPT
# [14] = hESC survival regulators, cell-based (AID 493140; call rule not given here;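 also: cells exposed to compounds for four days before counting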); conditions: human embryonic stem cell survival screen; stronger effect = higher value
# [15] = measured here: epithelial PC-3E GFP cell survival
# [16] = measured here: mesenchymal TEM4-18 mCherry cell survival
# [17] = stronger effect = lower value, cell number ratio, induced over uninduced
# [18] = measured here: relative caspase fold change +Dox/-Dox
# [19] = measured here: total cells with miR-34 induction, stronger effect = lower value
# [20] = measured here: total cells without miR-34 induction
# [21] = MELAS cybrid survival, CellTiter-Glo 48 h, stronger effect = higher value
# [22] = Rieske KO mouse fibroblast survival, CellTiter-Glo 72 h
structure (smiles),measurement,setting,value
COc1cc(C(=O)N2CCOCC2)cc(OC)c1OC,parasite load remaining,[1],75.3% (inactive)
same,viability,[1],105%
same,nuclear beta-catenin stimulation,[2]; at 10 µM,0.3% (inactive)
same,nuclear beta-catenin stimulation,"[2]; stimulation, at 2 µM",-0.7%
same,insulin secretion stimulation,[3],-1.8% (inactive)
same,viability decrease,[4],14.1% (inactive)
same,tube area decrease,[5],-2.8% (inactive)
same,GLP1 secretion stimulation,[6],6.1% (inactive)
same,inhibition of viability,[7],-2.4% (inactive)
same,viability decrease (inhibition),[8],30.7% (inactive)
same,viability decrease (inhibition),[9],20.1% (inactive)
same,red/green cell ratio (normalised),[10],1.06 (inactive)
same,normalised cell number,[10]; [15],1.01
same,normalised cell number,[10]; [16],1.07
same,fold change,[11]; [17],0.951 (inactive)
same,fold change,[11]; [18],1.55
same,cell count,[11]; [19],11700
same,cell count,[11]; [20],12300
same,z-score,[12]; [21],0.673 (inactive)
same,z-score,[12]; [22],0.477
same,remaining NAD,[13],10 nM (inactive)
O=C(N/N=C/c1ccc([N+](=O)[O-])o1)c1ccc(O)cc1,survival,[14],8.5 (inactive)
same,parasite load remaining,[1],-8.11% (inactive) and 25.6% (inactive)
same,viability,[1],21.5% and 60.5%
same,nuclear beta-catenin stimulation,[2]; at 10 µM,18.2% (inactive)
same,nuclear beta-catenin stimulation,"[2]; stimulation, at 2 µM",2%
same,insulin secretion stimulation,[3],-3% (inactive)
same,viability decrease,[4],99.5% (active)
same,tube area decrease,[5],26.5% (inactive)
same,GLP1 secretion stimulation,[6],5.1% (inactive)
same,inhibition of viability,[7],102% (active)
same,viability decrease (inhibition),[8],67.8% (active)
same,viability decrease (inhibition),[9],81.1% (active)
same,red/green cell ratio (normalised),[10],0.78 (inactive)
same,normalised cell number,[10]; [15],1.11
same,normalised cell number,[10]; [16],0.87
same,fold change,[11]; [17],0.844 (inactive)
same,fold change,[11]; [18],1.92
same,cell count,[11]; [19],3090
same,cell count,[11]; [20],3660
same,z-score,[12]; [21],-3.44 (inactive)
same,z-score,[12]; [22],-1.34
same,remaining NAD,[13],10 nM (inactive)
CC(C)(C)C(=O)C(Oc1ccc(Cl)cc1)n1ccnc1 (stereo unspecified),parasite load remaining,[1],15% (inactive)
same,viability,[1],70%
same,nuclear beta-catenin stimulation,[2]; at 10 µM,2.6% (inactive)
same,nuclear beta-catenin stimulation,"[2]; stimulation, at 2 µM",1.9%
same,insulin secretion stimulation,[3],2.5% (inactive)
same,viability decrease,[4],6.3% (inactive)
same,tube area decrease,[5],11.3% (inactive)
same,GLP1 secretion stimulation,[6],7.4% (inactive)
same,inhibition of viability,[7],34.8% (inactive)
same,viability decrease (inhibition),[8],27.1% (inactive)
same,viability decrease (inhibition),[9],44.1% (inactive)
same,red/green cell ratio (normalised),[10],0.92 (inactive)
same,normalised cell number,[10]; [15],0.94
same,normalised cell number,[10]; [16],0.86
same,fold change,[11]; [17],0.911 (inactive) and 0.872 (inactive)
same,fold change,[11]; [18],1.11 and 1.1
same,cell count,[11]; [19],8350 and 8730
same,cell count,[11]; [20],9170 and 10000
same,z-score,[12]; [21],-0.118 (inactive) and 0.2 (inactive)
same,z-score,[12]; [22],-0.278 and -0.284
same,remaining NAD,[13],10 nM (inactive)
CCN(CC)CCc1nc(-c2ccccc2)no1,survival,[14],3.33 (inactive)
same,parasite load remaining,[1],66.5% (inactive)
same,viability,[1],105%
same,nuclear beta-catenin stimulation,[2]; at 10 µM,2% (inactive)
same,nuclear beta-catenin stimulation,"[2]; stimulation, at 2 µM",1.3%
same,insulin secretion stimulation,[3],-0.7% (inactive)
same,viability decrease,[4],-19.4% (inactive)
same,tube area decrease,[5],-1% (inactive)
same,GLP1 secretion stimulation,[6],3.1% (inactive)
same,inhibition of viability,[7],-2.53% (inactive)
same,viability decrease (inhibition),[8],10% (inactive)
same,viability decrease (inhibition),[9],-2.9% (inactive)
same,red/green cell ratio (normalised),[10],0.94 (inactive)
same,normalised cell number,[10]; [15],1.14
same,normalised cell number,[10]; [16],1.07
same,fold change,[11]; [17],0.948 (inactive) and 0.876 (inactive)
same,fold change,[11]; [18],0.926 and 0.982
same,cell count,[11]; [19],8840 and 9090
same,cell count,[11]; [20],9330 and 10400
same,z-score,[12]; [21],0.0836 (inactive)
same,z-score,[12]; [22],-0.0837
same,remaining NAD,[13],10 nM (inactive)
